# Measurements taken from PubChem BioAssay.
# Active and inactive are the calls of the source.
# Assays:
# [1] = test system: PRMT1 (protein arginine N-methyltransferase 1); assay: PRMT1 binders on small-molecule microarrays, primary screen, biochemical, small-molecule microarray, 635 nm fluorescence (AID 1088); conditions: small-molecule microarray binding, higher = more signal;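 also: binding of Prmt1 protein to compounds spotted on small-molecule microarray slides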
# [2] = yeast growth modulation, basal conditions, primary screen, YJM789 clinical isolate, OD600, 24 h (AID 1089);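 also: growth of clinical yeast isolate S. cerevisiae YJM 789 seeded 1000 cells per well; test concentration not given here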; conditions: S. cerevisiae YJM789 growth, higher = more signal, called active from +8 up or from −8 down
# [3] = fission yeast growth modulation, primary screen, strain 972, OD600, 24 h, no modulator (AID 1090);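 also: basal condition with compound alone and no growth modifier present; test concentration not given here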; conditions: S. pombe 972 growth, higher = more signal, called active from +8 up or from −8 down
# [4] = S. cerevisiae growth modulation with rapamycin, primary screen, strain BY4716, OD600, 96 h (AID 1091); conditions: higher = more signal, called active from +8 up or from −8 down; also: test concentration not given here
# [5] = biological target: Torsin-1A-interacting protein 2 (Homo sapiens) (UniProt Q8NFQ8); assay: LULL1 binders on small-molecule microarray, primary screen, cell lysate, human LULL1 lysate, 635/667 nm fluorescence (AID 1092); conditions: hLULL1 lysate binding, 635 nm fluorescence, higher = more signal;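 also: probe is lysate of COS7 cells overexpressing human LULL1; score merges per-feature 667 nm fluorescence with signal-to-noise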
# [6] = E. coli growth modulation, two-sided OD650, primary screen, E. coli filamentation project, strain DRC41, 24 h (AID 1093); conditions: OD650, 24 h, higher = more signal, called active from +8 up or from −8 down;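 also: MC1000 strain lacking acrAB efflux and sulA so SOS filamentation is blocked; test concentration not given here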
# [7] = small-molecule microarray binders of probe aLefty2, primary screen, biochemical, biotinylated probe, 635/667 nm fluorescence (AID 1094); conditions: higher = more signal;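 also: score merges spot fluorescence near 667 nm with spot signal-to-noise ratio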
# [8] = test system: Noggin (protein binding on small-molecule microarray); assay: Noggin binders on small-molecule microarray, primary screen, biochemical, 635/667 nm fluorescence (AID 1095); conditions: 635 nm fluorescence, higher = more signal;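 also: score merges 667 nm feature fluorescence with signal to noise over triplicate slides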
# [9] = biological target: Neurogenic locus notch homolog protein 3 (Homo sapiens) (UniProt Q9UM47); assay: NOTCH3 binders on small-molecule microarray, primary screen, biochemical, 635/667 nm fluorescence (AID 1096); conditions: NOTCH3 binding, 635 nm fluorescence, higher = more signal
# [10] = small-molecule microarray binders of probe aEGFR, primary screen, biochemical, biotinylated probe, 635/667 nm fluorescence (AID 1097); conditions: higher = more signal;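 also: probe is a biotinylated anti-EGFR antibody binding compounds printed on slides; score combines fluorescence near 667 nm and signal to noise of each spot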
# [11] = test system: Plasmodium falciparum Sir2 (PF13_0152, Sir2A); assay: pfSir2 binders on small-molecule microarrays, primary screen, biochemical, small-molecule microarray, 635 nm fluorescence (AID 1098); conditions: small-molecule microarray binding, fluorescence 635 nm; higher = more signal;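 also: score merges spot fluorescence intensity with its signal-to-noise ratio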
# [12] = small-molecule microarray binders of probe aDKK1, primary screen, biochemical, biotinylated probe, 635/667 nm fluorescence (AID 1099); conditions: higher = more signal;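 also: score merges 667nm spot fluorescence with signal to noise across triplicate slides; reference of the scale not given here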
# [13] = small-molecule microarray binders of probe aCHRDL2, primary screen, biochemical, biotinylated probe, 635/667 nm fluorescence (AID 1100); conditions: higher = more signal
# [14] = splicing luciferase reporter signal modulators, primary screen, spliceosome inhibition project, cell-based, HEK293, splice +/- reporter (AID 1101); conditions: luminescence, 24 h, higher = more signal, called active from +8 up or from −8 down;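 also: HEK293 cells carrying a splicing-competent luciferase reporter gene; test concentration not given here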
# [15] = biological target: Fibroblast growth factor 10 (Homo sapiens) (UniProt O15520); assay: FGF10 binders on small-molecule microarrays, primary screen, biochemical, small-molecule microarray, 635 nm fluorescence (AID 1102); conditions: FGF10 binding, fluorescence 635 nm, higher = more signal
# [16] = test system: glycogen synthase kinase-3 (GSK3A per assay name; protocol says GSK3B); assay: GSK3 binders on small-molecule microarrays, primary screen, biochemical, small-molecule microarray, 635 nm fluorescence, GSK3A (AID 1103); conditions: small-molecule microarray binding, fluorescence 635 nm; higher = more signal; also: the record names both GSK3A and GSK3B
# [17] = biological target: Epidermal growth factor receptor (Homo sapiens) (UniProt P00533); assay: EGFR binders on small-molecule microarrays, primary screen, biochemical, small-molecule microarray, 635 nm fluorescence (AID 1104); conditions: EGFR binding, higher = more signal;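 also: score merges 667 nm emission intensity with spot signal to noise over triplicate slides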
# [18] = biological target: Follistatin-related protein 3 (Homo sapiens) (UniProt O95633); assay: FSTL3 binders on small-molecule microarrays, primary screen, biochemical, small-molecule microarray, 635 nm fluorescence (AID 1105); conditions: FSTL3 binding, higher = more signal;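 also: score merges emission near 667 nm and signal to noise per printed spot across three slides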
# [19] = biological target: Dickkopf-related protein 1 (Homo sapiens) (UniProt O94907); assay: DKK1 binders on small-molecule microarrays, primary screen, biochemical, small-molecule microarray, 635 nm fluorescence scan (AID 1106); conditions: DKK1 binding, higher = more signal;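 also: score merges emission near 667 nm with signal to noise over three replicate slides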
# [20] = test system: Inhibin beta A chain (activin A); assay: INHBA (activin A) binders on microarrays, primary screen, biochemical, small-molecule microarray, 635 nm fluorescence scan (AID 1107); conditions: small-molecule microarray binding, higher = more signal;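 also: mouse activin A protein probed at 4.33 µg/mL on printed slides; score merges bound-protein fluorescence near 667 nm with spot signal-to-noise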
# Sequence of Neurogenic locus notch homolog protein 3 (Homo sapiens) (Q9UM47 whole entry, looked up): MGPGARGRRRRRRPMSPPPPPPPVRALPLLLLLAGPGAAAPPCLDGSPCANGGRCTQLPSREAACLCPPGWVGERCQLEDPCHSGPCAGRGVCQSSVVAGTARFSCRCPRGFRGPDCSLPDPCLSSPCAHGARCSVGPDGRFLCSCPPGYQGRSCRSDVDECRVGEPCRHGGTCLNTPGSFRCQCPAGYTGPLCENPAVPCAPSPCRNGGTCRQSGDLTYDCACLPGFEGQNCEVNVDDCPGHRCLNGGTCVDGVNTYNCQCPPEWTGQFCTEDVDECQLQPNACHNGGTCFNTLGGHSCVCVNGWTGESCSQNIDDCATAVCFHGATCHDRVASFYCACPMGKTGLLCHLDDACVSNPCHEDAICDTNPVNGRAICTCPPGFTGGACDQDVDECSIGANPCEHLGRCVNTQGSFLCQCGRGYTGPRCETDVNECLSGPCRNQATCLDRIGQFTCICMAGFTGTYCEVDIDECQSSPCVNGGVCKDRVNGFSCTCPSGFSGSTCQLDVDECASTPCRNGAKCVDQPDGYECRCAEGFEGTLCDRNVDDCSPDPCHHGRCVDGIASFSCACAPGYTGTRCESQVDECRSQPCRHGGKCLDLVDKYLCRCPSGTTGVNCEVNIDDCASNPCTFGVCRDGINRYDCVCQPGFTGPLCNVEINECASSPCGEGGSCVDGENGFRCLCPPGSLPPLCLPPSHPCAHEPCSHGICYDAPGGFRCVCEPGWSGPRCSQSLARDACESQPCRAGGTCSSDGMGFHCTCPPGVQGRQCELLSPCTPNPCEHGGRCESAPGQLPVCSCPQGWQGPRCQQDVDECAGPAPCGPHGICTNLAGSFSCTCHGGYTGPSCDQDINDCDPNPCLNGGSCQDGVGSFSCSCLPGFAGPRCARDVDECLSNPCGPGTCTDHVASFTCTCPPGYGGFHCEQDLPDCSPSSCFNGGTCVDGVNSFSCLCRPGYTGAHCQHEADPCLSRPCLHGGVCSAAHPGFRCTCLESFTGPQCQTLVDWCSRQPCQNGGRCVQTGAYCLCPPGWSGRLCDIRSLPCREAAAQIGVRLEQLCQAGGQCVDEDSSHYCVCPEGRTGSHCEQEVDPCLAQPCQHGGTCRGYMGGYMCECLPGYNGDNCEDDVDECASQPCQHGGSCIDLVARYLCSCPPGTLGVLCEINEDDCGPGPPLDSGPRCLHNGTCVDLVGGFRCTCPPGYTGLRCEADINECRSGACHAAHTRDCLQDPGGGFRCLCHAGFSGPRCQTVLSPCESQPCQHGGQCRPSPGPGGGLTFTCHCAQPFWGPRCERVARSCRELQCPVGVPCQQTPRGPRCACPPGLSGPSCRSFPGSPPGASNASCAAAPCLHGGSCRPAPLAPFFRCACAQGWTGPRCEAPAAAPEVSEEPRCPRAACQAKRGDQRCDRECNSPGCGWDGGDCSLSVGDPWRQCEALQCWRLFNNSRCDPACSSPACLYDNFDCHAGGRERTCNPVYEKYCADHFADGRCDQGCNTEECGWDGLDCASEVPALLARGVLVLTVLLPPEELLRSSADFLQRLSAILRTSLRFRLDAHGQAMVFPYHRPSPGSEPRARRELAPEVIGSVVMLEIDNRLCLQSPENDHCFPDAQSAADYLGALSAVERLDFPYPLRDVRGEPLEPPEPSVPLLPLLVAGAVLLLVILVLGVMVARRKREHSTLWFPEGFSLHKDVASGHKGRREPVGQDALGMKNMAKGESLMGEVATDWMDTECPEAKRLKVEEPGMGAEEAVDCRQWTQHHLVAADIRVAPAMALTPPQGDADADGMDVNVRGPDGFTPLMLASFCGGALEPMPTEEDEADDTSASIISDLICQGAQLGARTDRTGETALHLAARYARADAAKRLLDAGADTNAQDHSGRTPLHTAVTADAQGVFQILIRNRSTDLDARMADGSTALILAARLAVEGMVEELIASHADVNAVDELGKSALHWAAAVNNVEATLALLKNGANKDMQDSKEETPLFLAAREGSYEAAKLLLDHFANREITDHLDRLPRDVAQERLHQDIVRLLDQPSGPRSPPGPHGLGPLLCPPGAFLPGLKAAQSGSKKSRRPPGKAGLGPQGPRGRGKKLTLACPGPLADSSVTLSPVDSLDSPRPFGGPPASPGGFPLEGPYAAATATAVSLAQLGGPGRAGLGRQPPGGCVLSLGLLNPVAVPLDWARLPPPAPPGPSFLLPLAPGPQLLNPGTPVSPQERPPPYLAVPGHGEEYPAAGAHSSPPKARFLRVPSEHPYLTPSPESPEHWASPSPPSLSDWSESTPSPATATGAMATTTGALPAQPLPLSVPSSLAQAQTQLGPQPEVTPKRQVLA
# Sequence of Epidermal growth factor receptor (Homo sapiens) (P00533 whole entry, looked up): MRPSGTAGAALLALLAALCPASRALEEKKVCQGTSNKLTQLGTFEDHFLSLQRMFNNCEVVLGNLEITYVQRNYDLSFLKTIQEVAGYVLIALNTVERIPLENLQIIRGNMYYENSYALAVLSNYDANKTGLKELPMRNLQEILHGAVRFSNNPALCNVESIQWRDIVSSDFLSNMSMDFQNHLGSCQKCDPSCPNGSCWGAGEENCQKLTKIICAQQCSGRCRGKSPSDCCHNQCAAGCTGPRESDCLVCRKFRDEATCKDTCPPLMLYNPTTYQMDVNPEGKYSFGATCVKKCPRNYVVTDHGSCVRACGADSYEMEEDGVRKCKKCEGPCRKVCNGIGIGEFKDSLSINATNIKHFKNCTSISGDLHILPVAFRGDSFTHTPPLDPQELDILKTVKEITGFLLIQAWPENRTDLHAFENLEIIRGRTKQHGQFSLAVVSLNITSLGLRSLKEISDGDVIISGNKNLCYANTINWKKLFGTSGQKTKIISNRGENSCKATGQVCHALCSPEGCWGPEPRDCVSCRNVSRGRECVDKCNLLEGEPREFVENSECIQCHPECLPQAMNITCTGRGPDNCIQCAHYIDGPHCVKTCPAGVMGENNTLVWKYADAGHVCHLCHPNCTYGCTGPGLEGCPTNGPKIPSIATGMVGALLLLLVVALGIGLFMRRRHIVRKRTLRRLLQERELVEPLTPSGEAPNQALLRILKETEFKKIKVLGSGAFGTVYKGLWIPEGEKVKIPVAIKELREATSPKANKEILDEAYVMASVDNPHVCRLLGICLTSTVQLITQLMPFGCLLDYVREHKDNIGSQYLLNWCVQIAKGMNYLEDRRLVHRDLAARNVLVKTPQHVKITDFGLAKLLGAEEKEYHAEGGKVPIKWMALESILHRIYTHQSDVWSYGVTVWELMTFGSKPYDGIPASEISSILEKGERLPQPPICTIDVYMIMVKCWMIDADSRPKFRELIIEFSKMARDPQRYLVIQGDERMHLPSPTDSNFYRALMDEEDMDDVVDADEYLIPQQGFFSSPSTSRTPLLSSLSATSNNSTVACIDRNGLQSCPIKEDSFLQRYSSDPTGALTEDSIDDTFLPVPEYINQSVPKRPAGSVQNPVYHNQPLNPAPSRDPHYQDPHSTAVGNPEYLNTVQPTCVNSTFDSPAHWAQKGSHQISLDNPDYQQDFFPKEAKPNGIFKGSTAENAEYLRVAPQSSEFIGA
# Sequence of Fibroblast growth factor 10 (Homo sapiens) (O15520 whole entry, looked up): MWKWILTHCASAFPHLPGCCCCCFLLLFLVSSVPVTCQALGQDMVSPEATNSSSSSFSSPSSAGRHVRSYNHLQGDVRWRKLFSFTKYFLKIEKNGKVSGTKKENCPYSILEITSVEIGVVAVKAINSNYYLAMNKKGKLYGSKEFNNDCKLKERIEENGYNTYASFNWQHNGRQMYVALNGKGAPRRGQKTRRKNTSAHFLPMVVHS
# Sequence of Dickkopf-related protein 1 (Homo sapiens) (O94907 whole entry, looked up): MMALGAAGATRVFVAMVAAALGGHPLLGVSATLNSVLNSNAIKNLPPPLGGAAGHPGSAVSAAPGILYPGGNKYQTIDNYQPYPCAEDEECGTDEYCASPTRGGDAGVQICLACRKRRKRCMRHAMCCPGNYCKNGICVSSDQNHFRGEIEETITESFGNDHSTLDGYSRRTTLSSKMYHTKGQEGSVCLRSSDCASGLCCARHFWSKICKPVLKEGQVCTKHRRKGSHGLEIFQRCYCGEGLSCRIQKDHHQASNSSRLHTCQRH
# Sequence of Follistatin-related protein 3 (Homo sapiens) (O95633 whole entry, looked up): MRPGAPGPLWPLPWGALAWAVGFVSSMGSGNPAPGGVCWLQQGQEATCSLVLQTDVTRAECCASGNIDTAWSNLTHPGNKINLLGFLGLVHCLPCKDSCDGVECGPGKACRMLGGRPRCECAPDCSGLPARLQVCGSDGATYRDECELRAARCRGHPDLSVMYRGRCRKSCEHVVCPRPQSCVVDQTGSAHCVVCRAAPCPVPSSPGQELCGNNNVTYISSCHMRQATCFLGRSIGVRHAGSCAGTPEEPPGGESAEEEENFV
# Sequence of Torsin-1A-interacting protein 2 (Homo sapiens) (Q8NFQ8 whole entry, looked up): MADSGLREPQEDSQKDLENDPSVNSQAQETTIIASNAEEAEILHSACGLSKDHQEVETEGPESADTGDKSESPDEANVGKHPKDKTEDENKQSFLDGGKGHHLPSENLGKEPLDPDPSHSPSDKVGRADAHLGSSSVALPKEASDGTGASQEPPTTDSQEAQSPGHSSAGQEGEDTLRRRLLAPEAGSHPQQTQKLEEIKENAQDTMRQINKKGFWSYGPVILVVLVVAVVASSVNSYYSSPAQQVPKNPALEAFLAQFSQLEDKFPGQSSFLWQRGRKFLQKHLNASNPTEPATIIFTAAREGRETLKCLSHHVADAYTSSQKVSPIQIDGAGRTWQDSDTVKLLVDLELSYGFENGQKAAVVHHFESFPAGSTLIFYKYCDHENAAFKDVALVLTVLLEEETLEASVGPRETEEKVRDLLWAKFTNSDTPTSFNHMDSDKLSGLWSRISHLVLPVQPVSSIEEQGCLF
Structure (SMILES),composite z-score [1],z-score [2],z-score [3],z-score [4],composite z-score [5],z-score [6],composite z-score [7],composite z-score [8],composite z-score [9],composite z-score [10],composite z-score [11],composite z-score [12],composite z-score [13],z-score [14],composite z-score [15],composite z-score [16],composite z-score [17],composite z-score [18],composite z-score [19],composite z-score [20]
C[N+](C)(C)CCCCNC(=O)[C@H]1C[C@H]2C(=O)N[C@@H](Cc3ccccc3)C(=O)N2[C@H]1c1cccc(OCCO)c1,0.982,-0.0304 (inactive),0.351 (inactive),-1.82 (inactive),1.99,0.0648 (inactive),0.0899,1.88,1.02,0.256,1.59,0.104,-0.17,-0.161 (inactive),1.44,1.13,0.899,1.48,2.04,0.748
COC(=O)[C@@]1(Cc2ccc(OC)cc2)[C@H]2c3cc(C(=O)N4CCCC4)n(Cc4ccc(Cl)c(C(F)(F)F)c4)c3C[C@H]2CN1C(=O)c1ccccc1,1,-1.21 (inactive),1.37 (inactive),0.509 (inactive),3.59,-0.304 (inactive),0.711,-0.109,1.03,0.0788,1.38,1.62,1.23,-0.75 (inactive),0.927,1.27,-0.02,1.36,-0.428,0.822
CC(C)(C)N1CC=CC23O[C@@H]4/C=C\CCCOC(=O)C4[C@H]2C(=O)N(CCCCCO)[C@@H]3C1=O (stereo not given in full),-0.981,-0.143 (inactive),0.0289 (inactive),-0.635 (inactive),0.389,-0.938 (inactive),-0.114,-1.48,-0.457,-0.289,1.58,-0.3,0.149,-0.464 (inactive),-0.943,-0.581,-1.43,-1.63,-0.473,-1.11
CC(C)NC(=O)[C@@]1(c2ccc([N+](=O)[O-])cc2)CC(=O)N(CC23CC4CC(CC(C4)C2)C3)[C@@H]1c1ccc(CO)cc1,1.54,-0.383 (inactive),-0.822 (inactive),0.937 (inactive),3.03,0.267 (inactive),0.707,1.57,1.02,0.837,1.4,0.998,0.931,-0.279 (inactive),0.911,1.34,0.396,1.45,1.3,0.64
N#Cc1ccc(-c2cccc(=O)o2)cc1,1,-0.24 (inactive),-0.537 (inactive),0.805 (inactive),0.552,-0.675 (inactive),-0.212,0.671,0.718,-0.0794,0.306,-0.269,-0.0642,0.862 (inactive),0.219,0.441,0.506,0.345,0.0771,0.254
[N-]=[N+]=Nc1ccccc1[C@@H]1OC(c2ccc(OCCCO)cc2)=N[C@]1(CCS(=O)(=O)c1ccccc1)C(=O)NCC(O)CO (stereo not given in full),0.856,0.678 (inactive),0.636 (inactive),0.347 (inactive),3.1,0.679 (inactive),-0.116,0.351,0.0354,-0.147,1.73,-0.181,0.72,-0.633 (inactive),-0.176,0.434,-0.586,-0.332,-0.328,0.693
CN(C)CCCCNC(=O)[C@H]1C[C@H]2C(=O)N3CCC[C@H]3C(=O)N2[C@H]1c1cccc(OCCO)c1,1.1,0.752 (inactive),1.68 (inactive),0.751 (inactive),3.09,-0.101 (inactive),0.0164,0.866,0.476,-0.0968,1.67,0.0092,0.833,-0.0803 (inactive),0.425,0.676,-0.497,-0.0327,-0.0023,0.0098
CN1C(=O)C2C(C1=O)C1C=C(c3ccc(CO)cc3)C2C(C2CC2)N1C (stereo not given),-0.346,0.724 (inactive),-1.36 (inactive),2.59 (inactive),0.956,0.689 (inactive),-0.209,0.102,-0.414,-0.229,0.028,-0.152,0.0977,-0.0431 (inactive),0.192,0.249,0.35,-0.463,-0.143,0.304
O=C(NCC(O)CO)C1N=C(c2ccc(OCCCO)cc2)N(c2ccccc2)O1 (stereo not given),1.55,-0.375 (inactive),-0.243 (inactive),0.13 (inactive),1.8,0.153 (inactive),-0.196,1.19,0.882,-0.0531,-0.144,-0.12,-0.104,-1.13 (inactive),0.897,0.65,0.195,0.799,0.433,-0.899
CC(C)=CCCC(C)=CC(O)C1C=CC2C(=O)NC(=O)C2N1Nc1ccc(Cl)cc1Cl (stereo not given),0.258,-0.835 (inactive),-4.51 (inactive),0.279 (inactive),2.31,-2.06 (inactive),0.17,-0.218,0.845,-0.0904,0.44,0.34,0.992,1.22 (inactive),0.499,0.0742,0.542,1.1,0.153,1.44
O=C(NCc1ccccc1)[C@@H]1c2ccccc2C(=O)N(Cc2cc(C(F)(F)F)cc(C(F)(F)F)c2)[C@H]1c1ccc(CO)cc1,1.53,0.744 (inactive),-0.077 (inactive),0.296 (inactive),2.55,-1 (inactive),-0.0512,1.37,1.12,0.0453,0.569,0.0477,0.184,0.000819 (inactive),1.13,1.25,0.171,1.04,0.517,0.277
CC1=C([C@H](O)CCc2ccccc2)[C@H](CO)n2c(=O)n(-c3ccccc3)c(=O)n2C1,-0.0416,-1.02 (inactive),-1.03 (inactive),-0.539 (inactive),-0.478,1.87 (inactive),-0.355,0.0865,-0.696,-0.211,-0.385,-0.204,-0.48,-1.04 (inactive),0.233,0.196,0.167,-0.0401,0.231,0.472
